Measurements published in ChEMBL document CHEMBL1157539, “Thousands of chemical starting points for antimalarial lead identification” (Nature, 2010).

Experiments:
Type in all cases: functional
Plasmodium falciparum [1] = experiment: GSK_TCMDC: Inhibition of Plasmodium falciparum 3D7 in whole red blood cells, using parasite LDH activity as an index of growth. Test compounds present at 2uM
Plasmodium falciparum [2] = experiment: GSK_TCMDC: Inhibition of Plasmodium falciparum Dd2 in whole red blood cells, using parasite LDH activity as an index of growth. Test compounds present at 2uM
HepG2 = experiment: GSK_TCMDC: Percent inhibition of human HepG2 cell line. Test compounds present at 10uM.

SMILES | Inhibition (Plasmodium falciparum [1]) [%] | Inhibition (Plasmodium falciparum [2]) [%] | Inhibition (HepG2) [%]
Oc1ccc2ccccc2c1C=NNc1nc(=Nc2ccccc2)[nH]c(=Nc2ccccc2)[nH]1 | 99 | 73 | 55
COc1cc([N+](=O)[O-])ccc1NC(=O)c1cc(Cl)ccc1O | 87 | 100 | 92
CCCCCN1C(=O)C(c2ccccc2)(c2ccccc2)N=C1N | 97 | 68 | 18
O=[N+]([O-])c1ccc2c(-c3ccccc3)c(-c3ccccc3)n(O)c2c1 | 97 | 11 | 8
COc1ccc2ncc(F)c(CCN3CC[C@@H](CNCc4cc5c(cn4)OCS5)C3)c2n1.Cl | 98 | 29 | 3
Cc1cccc2nc(-c3ccc(-c4ccc(CNCCCN5CCCC5=O)cc4)s3)[nH]c12.O=C(O)C(F)(F)F | 100 | 43 | 17
O=[N+]([O-])c1cccc(C=NNc2nc(=Nc3ccccc3)[nH]c(=Nc3ccccc3)[nH]2)c1 | 99 | 55 | 10
CNc1nc(N/N=C/c2cc3c(cc2[N+](=O)[O-])OCO3)nc(Nc2cccc(C(F)(F)F)c2)n1 | 100 | 60 | 0
FC(F)(F)c1ccc2[nH]ccc(=NN=Cc3ccccc3Cl)c2c1 | 100 | 83 | 0
C=CCn1c(C)cc(C(=O)COc2ccc(S(=O)(=O)N3CCOCC3)cc2[N+](=O)[O-])c1C | 94 | 5 | 0
CC1=C(C(=O)Nc2ccc(Cl)cc2)C(c2ccncc2)n2nc(C(F)(F)F)nc2N1 (stereo not given) | 87 | 49 | 25
COc1ccc([N+](=O)[O-])cc1N(Cc1ccccc1-c1ccccc1)S(=O)(=O)c1ccc(C(F)(F)F)cc1[N+](=O)[O-] | 88 | 92 | 2
Oc1ccc2[nH]c(-c3ccc(OC(F)(F)F)cc3)nc2c1CNC1CCCC1 | 99 | 97 | 32
O=C(Nc1cccc(CN2CCCN(Cc3cccnc3)CC2)c1)c1cc2ccccc2s1.O=C(O)C(F)(F)F | 92 | 28 | 15
CC1(C)NC(N)=NC(=N)N1OCc1ccc2ccccc2c1CON1C(=N)N=C(N)NC1(C)C | 96 | 12 | 8
CCCCN(CCCC)CCCCNc1c2ccccc2nc2ccccc12.Cl | 100 | 100 | 36
Cc1cc(N2CCOCC2)nc2ccc(NC(=O)c3ccc(Cl)c([N+](=O)[O-])c3)cc12 | 98 | 15 | 12
O=C(Nc1cccc(-c2ccc(CN3CCCC3)cc2)c1)c1ccc(Cl)cc1.O=C(O)C(F)(F)F | 100 | 47 | 29
CC(C)c1ccc(NC(=O)NC2CCN(CCCCCNC(=O)/C=C/c3ccc(Cl)c(Cl)c3)CC2)cc1 | 100 | 19 | 0
CCCc1cc(C(=O)N[C@@H](Cc2ccccc2)[C@H](O)CNC(C)C)c(F)c(N2CCCC2=O)c1 | 90 | 22 | 0

SMILES | Inhibition (Plasmodium falciparum [1]) [%] | Inhibition (Plasmodium falciparum [2]) [%] | Inhibition (HepG2) [%]
CCCC(=O)c1cnc2c(OCCCc3c[nH]cn3)cccc2c1Nc1c(C)cccc1C | 98 | 14 | 20
CN1CCN(CC(=O)Nc2ccc(-c3csc(-c4nc5ccccc5[nH]4)c3)cc2)CC1 | 99 | 46 | 6
OC(CN1c2ccccc2Sc2ccccc21)CN(C1CCCCC1)C1CCCCC1 (stereo not given) | 99 | 96 | 46
FC(F)(F)c1ccc2[nH]c(-c3cccc(-c4cccc(CN5CCN(c6ccncc6)CC5)c4)c3)nc2c1.O=C(O)C(F)(F)F | 100 | 99 | 93
O=C(NCc1ccccc1)c1ncn(CCCN2CCC(N3CCCC3)CC2)c1-c1ccc(Cl)c(Cl)c1.O=CO | 89 | 36 | 8
COc1ccccc1N1CCN(c2cccc3c2nc(-c2cncc(C#N)c2)n3CCNCc2ccccc2)CC1.O=C(O)C(F)(F)F | 100 | 81 | 0
CCc1cccc2sc(N3CCN(C(=O)c4ccc([N+](=O)[O-])o4)CC3)nc12 | 97 | 94 | 2
Cc1cccc2nc(-c3ccc(-c4ccc(NC(=O)CN5CCN(C)CC5)cc4)cc3)[nH]c12 | 100 | 83 | 29
CCS(=O)(=O)N1CCN(c2nc(-c3ccccc3)nc(COC)c2Cc2ccccc2F)CC1 | 82 | 34 | 0
Cl.N=C(N)Nc1cccc(NC(=O)Nc2cccc(NC(=N)N)c2)c1 | 87 | 71 | 0
O=C(Cc1c[nH]cn1)Nc1cccc(-c2ccc(-c3nc4cc(C(F)(F)F)ccc4[nH]3)s2)c1 | 100 | 99 | 5
COc1ccc2nccc([C@@H](O)CN3CCC(NCc4nc5c(F)cccc5[nH]4)CC3)c2c1.O=C(O)C(=O)O | 100 | 6 | 0
CCCCCCc1cc2cc(-c3nc(-c4ccc(OC)cc4)cs3)c(=O)oc2cc1O | 97 | 93 | 45
COc1cccc2c(N/N=C/c3ccccc3[N+](=O)[O-])cc(C)nc12 | 99 | 32 | 0
CCCCCOc1ccc(/N=C2\C=C(O)C(=O)c3ccccc32)cc1 | 99 | 96 | 10
CCCc1cc(NCc2ccncc2)nc(Nc2ccc(F)cc2)n1 | 90 | 6 | 9
COc1ccc(C(=O)CCC(=O)N(CCSC(C)(C)C)Cc2ccc(-c3ccc(CNCCc4ccc(S(C)(=O)=O)cc4)cn3)cc2)cc1F.O=C(O)C(F)(F)F | 98 | 42 | 9
Cn1nc(-c2ccc(CNC3CCc4ccccc43)cc2)c2cnc(NCCN3CCCC3)nc21 (stereo not given) | 99 | 17 | 21
COc1c(C2CCN(CCCCNC(=O)c3ccc(-c4ccc(C#N)cc4)cc3)CC2)cc(Cl)c2c1CCCC2 | 93 | 59 | 45
CCNc1cc(C(=O)N[C@@H](Cc2ccccc2)[C@H](O)CNCc2cccc(-c3cncnc3)c2)cc(N2CCCC2=O)c1.O=C(O)C(F)(F)F | 97 | 96 | 5

SMILES | Inhibition (Plasmodium falciparum [1]) [%] | Inhibition (Plasmodium falciparum [2]) [%] | Inhibition (HepG2) [%]
CCOc1ccc(-c2nonc2NC(=O)c2cccs2)cc1OCC | 100 | 100 | 6
NC(=O)c1ccccc1Nc1nc(Nc2ccc(N3CCOCC3)cc2)ncc1[N+](=O)[O-].O=C(O)C(F)(F)F | 98 | 96 | 53
CC(Cc1ccc(NC(=O)c2ccc(CNCCc3ccccc3)cc2)cc1)NCCc1cccc(Cl)c1.Cl (stereo not given) | 100 | 99 | 100
Br.CC(C)c1ccc(OCCCON2C(=N)N=C(N)NC2(C)C)cc1 | 93 | 97 | 69
Cn1cc(CN2CCCC(COC(c3ccc(F)cc3)c3ccc(F)cc3)C2)cn1 (stereo not given) | 98 | 100 | 15
Cc1cccc2nc(-c3cccc(-c4cccc(CNCc5ccc(S(C)(=O)=O)cc5)c4)c3)[nH]c12.O=C(O)C(F)(F)F | 100 | 66 | 13
O=C(Cc1ccc(NC(=O)c2ccc(O)c(-c3ccc(Cl)c(Cl)c3)c2)cc1)NCCc1ccc(Cl)c(Cl)c1 | 99 | 88 | 0
CC(C)Cc1c(O)nc(SCCN2CCOCC2)[nH]c1=O.Cl | 88 | 0 | 19
CS(=O)(=O)Nc1ccc2c(C3CCN(CCC4CCN(C(=O)/C=C/c5ccc(Cl)c(Cl)c5)CC4)CC3)c[nH]c2c1 | 99 | 63 | 35
COc1ccc2nccc([C@@H](O)CN3CCC(NCc4ccc5c(n4)NC(=O)CS5)C(F)C3)c2c1.Cl (stereo not given in full) | 89 | 88 | 5
C=C[C@H]1CN(CCCCCCC)CC[C@H]1CCN(C)c1ccnc2ccc(OC)cc12.O=C(O)C(=O)O | 97 | 93 | 22
CCOc1ccc(-n2nc3c(Cl)nnc(-c4ccccc4)c3c2-c2ccccc2)cc1 | 96 | 99 | 0
COc1ccc(CNC(=O)c2cnc3c(O)cccc3c2Nc2cccc(NC(=O)c3ccc(-c4ccccc4)cc3)c2)cc1.O=C(O)C(F)(F)F | 90 | 83 | 42
Cn1c(Cc2ccccc2)nnc1Sc1ccc(C#N)c([N+](=O)[O-])c1 | 93 | 29 | 0
CN1CCC(N(Cc2ccc(-c3ccc(C(F)(F)F)cc3)cc2)C(=O)Cn2c(SCc3cccc(F)c3F)cc(=O)c3c2CCC3)CC1.O=C(O)C(O)C(O)C(=O)O | 89 | 83 | 50
O=C(Nc1ccccc1C(F)(F)F)Nc1nn(Cc2c(F)cccc2Cl)cc1Br | 100 | 86 | 0
NC(=O)c1cccc(C(=O)Nc2cccc(-c3ccc(-c4nc5ccccc5[nH]4)s3)c2)c1 | 95 | 69 | 37
COc1cc(CN2CCC(CO)(Cc3cccc(C(F)(F)F)c3)CC2)c(Cl)cc1O | 99 | 64 | 12
Cc1nc(-c2ccc(-c3ccc(NC(=O)c4coc5ccc(N6CC(C)N(C)C(C)C6)cc45)cc3)c(C)c2)no1.Cl (stereo not given) | 96 | 46 | 21
COc1ccc2nccc([C@@H](O)CN3CCC(NCc4nc5c(OCc6ccccc6)cccc5[nH]4)CC3)c2c1.O=C(O)C(=O)O | 100 | 34 | 6
